Experimental data from PubChem BioAssay AID1159580 (chemical genetic matrix, 2015).
In all, about 5,500 compounds went through this assay and about 2,000 (36%) were called active. Not shown: some 18% with an inconclusive outcome. Cut-off read from the data, not from the text of the source: active = normalized growth mostly below about 0.91 (no sharp cut-off); inconclusive = no clear call, values can overlap the other calls; inactive = mostly above about 0.92. Some of the results follow.

Experiment: chemical genetic growth profiling, strain panel (AID 1159580);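 note: tested at 20 µM; growth read once vehicle control cultures reached saturation at 30 °C; 1 = growth at the plate median or of vehicle wells; lower values mean less growth of the strain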
Conditions: S. cerevisiae deletion strains, growth OD
[1] = locus YAL013W, strain DEP1, active compounds read low
[2] = locus YDR150W, strain NUM1, active compounds read low
[3] = locus YJR075W, strain HOC1, active compounds read low
[4] = locus YMR263W, strain SAP30, active compounds read low
[5] = locus YNL153C, strain GIM3, active compounds read low
[6] = locus YPL241C, strain CIN2, active compounds read low
[7] = locus YAL040C, strain CLN3, active compounds read low
[8] = locus YCL061C, strain MRC1 (second series), active compounds read low
[9] = locus YDR363W, strain ESC2, active compounds read low
[10] = locus YER002W, strain NOP16, active compounds read low
[11] = locus YNL175C, strain NOP13, active compounds read low
[12] = locus YNL197C, strain WHI3, active compounds read low
[13] = locus YNL224C, strain SQS1, active compounds read low
[14] = locus YOR083W, strain WHI5 (second series), active compounds read low

Measured: normalized growth

Cc1ccc(N=Cc2cccs2)cc1Cl
inactive: [1] 1.01 | locus YBR229C, strain ROT2, active compounds read low 0.998 | locus YCL061C, strain MRC1, active compounds read low 1.03 | locus YDL101C, strain DUN1, active compounds read low 1 | [2] 0.982 | locus YEL061C, strain CIN8, active compounds read low 1 | locus YGR078C, strain PAC10, active compounds read low 1 | locus YHR030C, strain SLT2, active compounds read low 1.04 | locus YHR087W, strain rtc3, active compounds read low 0.999 | locus YJR043C, strain POL32, active compounds read low 1.02 | [3] 1.01 | locus YKL190W, strain CNB1, active compounds read low 0.998 | locus YLR039C, strain RIC1, active compounds read low 0.991 | locus YLR058C, strain SHM2 (second series), active compounds read low 1.01 | locus YLR085C, strain ARP6, active compounds read low 1.05 | locus YLR262C, strain YPT6, active compounds read low 1 | locus YML094W, strain GIM5, active compounds read low 1 | locus YMR219W, strain ESC1, active compounds read low 0.998 | [4] 1 | locus YNL128W, strain TEP1, active compounds read low 1 | [5] 1 | locus YNL298W, strain CLA4 (second series), active compounds read low 1.04 | locus YNL322C, strain KRE1, active compounds read low 1.01 | locus YNR030W, strain Alg12, active compounds read low 1.02 | locus YOL006C, strain TOP1, active compounds read low 1.06 | locus YPL055C, strain LGE1, active compounds read low 1 | [6] 1.05 | locus YPR135W, strain CTF4, active compounds read low 1.01

O=C(O)CC1CCCc2ccccc2C1O (stereo not drawn)
inactive: [1] 1.01 | [7] 1.09 | [8] 0.999 | [9] 1.02 | [10] 1.01 | [4] 0.997 | [5] 1 | [11] 1.01 | [12] 1.01 | [13] 1.01 | [14] 1.02

C[C@]12CCC(=O)C=C1CC[C@@H]1[C@@H]2CC[C@@]2(C)[C@H]1CC[C@]2(O)C(=O)CO
inactive: [1] 1.02 | [7] 1 | [8] 0.994 | [2] 0.994 | [9] 0.948 | [10] 0.98 | [3] 1 | locus YMR307W, strain GAS1, active compounds read low 1.01 | [5] 0.938 | [11] 0.969 | [12] 0.975 | [13] 0.992 | [14] 0.966 | [6] 1
